In ChEMBL document CHEMBL3988442, “University of Dundee, Small-Polar-MMV Screening Library” (2021):
Screen size: about 48,000 compounds; about 13,000 (27%) showed an effect of 50% or more. The list shows a part of the results.

These molecules were tested on Wolbachia pipientis (assay: Anti-Wolbachia Cell-Based Screen). Details: 5 µM.
Assay type: functional
Set-up: scale not given: in the data most compounds retested in dose-response had high values
For `CC(CNC(=O)c1nc(N2CCOCC2)ncc1Cl)c1ccccc1` (stereo not drawn), the “Percent Effect” value was -18.26%.
In the case of `O=C(O)C(F)(F)F.O=S(=O)(C1CC1)N1CC[C@H]2OCC[C@@]2(COc2ncccc2F)C1`, the “Percent Effect” value is reported as -5.546%.
For `Cc1csc(NC(=O)[C@@H]2C[C@H]3[C@H](CCN3c3ncccn3)O2)n1.O=C(O)C(F)(F)F`, the “Percent Effect” value was 118%.
`O[C@@]1(CN2CCN(Cc3ccncc3)CC2)CCCN2CCCC[C@@H]21` was tested, and the “Percent Effect” value was 17.3%.
`COc1ccc2cc(CN(C)C(C)c3nc(C4CC4)no3)ccc2c1` (stereo not drawn) was tested, and the “Percent Effect” value was 6.729%.
In the case of `O=C(NCC1CC[C@@]2(CNCCOC2)O1)c1cnccn1` (stereo partly drawn), the “Percent Effect” value is reported as -4.727%.
`CNC(=O)C1(C)CCCN1Cc1cnn(C)c1C` (stereo not drawn) was tested, and the “Percent Effect” value was 106.7%.
`Cc1cccc(CCC(=O)N2CCOCC2c2c(C)n[nH]c2C)c1` (stereo not drawn) was tested, and the “Percent Effect” value was 9.952%.
`CCn1cc(N)c(-c2nnc3n2CCC3)n1` was tested, and the “Percent Effect” value was 92.6%.
For `CCS(=O)(=O)N1CC[C@H]2OCC[C@@]2(c2nnc(C)o2)C1`, the “Percent Effect” value was 3.137%.
With `CC(C)CN(CCc1ccccc1)Cc1nc2c(cnn2C)c(=O)[nH]1` the “Percent Effect” value was 122.3%.
For `NCC(c1ccc(Cl)cc1)N1CCc2sccc2C1` (stereo not drawn), the “Percent Effect” value was 85.2%.
`COc1ccc(-n2cnnc2CC2CCNCC2)cc1` was tested, and the “Percent Effect” value was -7.776%.
In the case of `CCOC(=O)N1CCC(C(=O)c2cc(F)ccc2F)CC1`, the “Percent Effect” value is reported as -8.485%.
With `COC1CN(C(=O)NCC(N)=O)CCC(=O)N(C)c2ccccc21` (stereo not drawn) the “Percent Effect” value was 111.8%.
`CC(NC(=O)C1=NN(C)C(=O)CC1)c1ccc(F)cc1F` (stereo not drawn) was tested, and the “Percent Effect” value was -12.15%.
`CCN(CC)C(CNS(=O)(=O)NCc1ccccc1)c1ccco1` (stereo not drawn) was tested, and the “Percent Effect” value was -8.171%.
With `CCn1cnnc1C1CCN(C(=O)c2ccnc(N(C)C)c2)CC1` the “Percent Effect” value was 117.4%.
With `CCN(CC)c1ccc(C(=O)NCC2(C(N)=O)CCOCC2)cn1` the “Percent Effect” value was -5.685%.
`COCc1nc(C(=O)N2CCCC(n3ccnc3C(C)C)C2)cs1` (stereo not drawn) was tested, and the “Percent Effect” value was 114%.
`Cc1cccn2c(=O)cc(CN3CCCC3Cn3cncn3)nc12` (stereo not drawn) was tested, and the “Percent Effect” value was 14.6%.
In the case of `Cc1csc(C(C#N)C(=O)NCc2ccccc2)n1` (stereo not drawn), the “Percent Effect” value is reported as 0.1394%.
In the case of `Cc1cn2c(n1)CCC(NC(=O)c1c[nH]c(C)n1)C2` (stereo not drawn), the “Percent Effect” value is reported as 3.74%.
For `COc1ncccc1CN1CCC2(CC1)CN(c1ccccn1)CCO2.O=C(O)C(F)(F)F.O=C(O)C(F)(F)F.O=C(O)C(F)(F)F`, the “Percent Effect” value was 8.158%.
For `CCCOc1ccc(NC(=O)NCCC(=O)N(C)C)cc1Cl`, the “Percent Effect” value was -12.35%.
In the case of `Cc1nnc(CN(Cc2ccc3c(c2)OCO3)C2CCC(C)CC2)o1` (stereo not drawn), the “Percent Effect” value is reported as 119.4%.
In the case of `Cc1nn(C)c(C)c1C1COCCN1C(=O)c1n[nH]c2ccccc12` (stereo not drawn), the “Percent Effect” value is reported as 16.5%.
With `Cc1noc2ncc(S(=O)(=O)Nc3cc(CC(C)(C)C)[nH]n3)cc12` the “Percent Effect” value was -3.68%.
`O=C(Nc1cc(-n2cccc2)ccc1F)N1CCCC1` was tested, and the “Percent Effect” value was -21.77%.
`COCC(=O)N1CCN(CC2CC2)c2ncccc2C1` was tested, and the “Percent Effect” value was 17.09%.
With `O=C(CCOCC(F)(F)F)N1CCCC(n2ccnc2)C1` (stereo not drawn) the “Percent Effect” value was 105.8%.
`CCc1csc(C2CCCN(C(=O)c3ccco3)C2)n1` (stereo not drawn) was tested, and the “Percent Effect” value was 94.24%.
With `CCc1nccn1CC(=O)N1C[C@H]2CC[C@@H]1CN(S(=O)(=O)N(C)C)C2` the “Percent Effect” value was -7.287%.
`COc1cc(OC)cc(N2CCC(NCc3ccsc3)C2=O)c1` (stereo not drawn) was tested, and the “Percent Effect” value was -5.145%.
With `CCC(CNC(=O)N1CCOCC2(CCOCC2)C1)c1ccccc1` (stereo not drawn) the “Percent Effect” value was -24.39%.
For `CC(C)N1CCC(Cc2cncc(-c3cc(F)ccc3C(=O)O)n2)C1` (stereo not drawn), the “Percent Effect” value was 135%.
For `CN(Cc1ccc(F)cc1)CC1(O)CCCN(CC(C)(C)C)C1=O` (stereo not drawn), the “Percent Effect” value was 55.08%.
In the case of `Cc1cccc(C(=O)N(C)CC(=O)N2CCCC2)c1C`, the “Percent Effect” value is reported as 11.26%.
`Cc1nc(Cn2c3c(ccc2=O)CCN(CC2CC2)CC3)cs1.O=C(O)C(F)(F)F.O=C(O)C(F)(F)F` was tested, and the “Percent Effect” value was 7.996%.
In the case of `NC(=O)CN1CCC(NC(=O)N2CCCC2c2ccsc2)CC1` (stereo not drawn), the “Percent Effect” value is reported as -19.01%.
`CCn1cnnc1CNC(=O)N1CCN(c2cccc(C)c2)CC1` was tested, and the “Percent Effect” value was 81.4%.
`N#CCCN(C(=O)CN1CCCC1C1CCCCC1)c1ccccc1` (stereo not drawn) was tested, and the “Percent Effect” value was -8.996%.
With `Cc1cc(=O)n2ncnc2n1CC(O)COCc1ccccc1Cl` (stereo not drawn) the “Percent Effect” value was -44.43%.
`COCCN1CC(c2nc(CSC)no2)CCC1=O` (stereo not drawn) was tested, and the “Percent Effect” value was 7.021%.
In the case of `COCCN1CCN(C(=O)c2cc(C(C)C)on2)[C@H]2CS(=O)(=O)C[C@H]21`, the “Percent Effect” value is reported as 8.676%.
`CCOc1ncc(NC(=O)c2ccco2)c(OCC)n1` was tested, and the “Percent Effect” value was 6.887%.
With `CC(C)C(=O)N1CCCC(Cc2cccnc2)C1` (stereo not drawn) the “Percent Effect” value was 104.6%.
In the case of `COCC(=O)NCC1Cn2nnc(-c3ccoc3)c2CO1` (stereo not drawn), the “Percent Effect” value is reported as -10%.
`CN1CC(=O)N(c2cccc(F)c2)CC12CCN(Cc1ccco1)C2` (stereo not drawn) was tested, and the “Percent Effect” value was -8.082%.
`CC(=O)N1CC(=O)N(c2cnn(C)c2)CC12CCN(Cc1ccco1)C2` (stereo not drawn) was tested, and the “Percent Effect” value was 98.22%.
With `CC(C)N(C)C(=O)C1CCN(Cc2cc3c(cc2O)CCC3)CC1` the “Percent Effect” value was 3.726%.
In the case of `Cc1nc(CSCCC(=O)NCc2cccnc2N(C)C)cs1`, the “Percent Effect” value is reported as -3.36%.
For `CCCN(CC)Cc1ccc(C(=O)NCC2COCCO2)c(=O)[nH]1` (stereo not drawn), the “Percent Effect” value was -4.085%.
`CC(C)CNC(=O)c1ccc(NC(=O)NC(C)c2ccccn2)cc1` (stereo not drawn) was tested, and the “Percent Effect” value was -15.83%.
`COCCn1ccnc1C1CCN(C(=O)c2cccc(COC)n2)CC1` was tested, and the “Percent Effect” value was -13.9%.
For `COCC(=O)N1Cc2cn(C)nc2C(COc2cccnc2)C1` (stereo not drawn), the “Percent Effect” value was -3.351%.
`Cc1cnc(N2C[C@@H]3[C@@H](C2)OCC(=O)N3C)nc1` was tested, and the “Percent Effect” value was -11.2%.
With `COCC1CC2(CCN(c3cccc(C)n3)CC2)CN1c1ncccn1.O=C(O)C(F)(F)F` (stereo not drawn) the “Percent Effect” value was 95.56%.
`O=C(c1cc(Cl)c2c(c1)OCO2)N1CCN(c2nccs2)CC1` was tested, and the “Percent Effect” value was -12.71%.
In the case of `CCS(=O)(=O)N(C)CC(=O)Nc1ccc(Br)cn1`, the “Percent Effect” value is reported as 11.17%.
`CSc1ccc(NCC(=O)NC(=O)NCC(F)(F)F)cc1F` was tested, and the “Percent Effect” value was 2.815%.
With `CC(O)CN1CCC(CNCc2ccc(S(C)(=O)=O)cc2)CC1` (stereo not drawn) the “Percent Effect” value was -7.013%.
For `O=C(CCc1cc2n(n1)CCCN(C(=O)c1ccccn1)C2)NC1CC1`, the “Percent Effect” value was 1.644%.
In the case of `Cc1[nH]nc(CCC(=O)N2C[C@H]3CC[C@@H]2CN(C(=O)N(C)C)C3)c1C`, the “Percent Effect” value is reported as -18.31%.
`O=C(O)C(F)(F)F.O=C(c1ncccn1)N1C[C@H]2CCC[C@@]2(COCc2cccnc2)C1` was tested, and the “Percent Effect” value was 0.3809%.
`O=c1cc(N2CCCCC2)cnn1CCCn1cccn1` was tested, and the “Percent Effect” value was 21.14%.
In the case of `Cc1nc(CO[C@H]2CN(C(=O)c3cnoc3C)[C@@H]3COC[C@H]23)cs1.O=C(O)C(F)(F)F`, the “Percent Effect” value is reported as -46.26%.
In the case of `CN(C)CCNC(=O)c1ccc(OC2CCN(C(=O)CO)CC2)c(Cl)c1`, the “Percent Effect” value is reported as 12.3%.
With `Cc1cc(CN2CCN(CC(=O)NC3(C#N)CCCCC3)CC2)on1` the “Percent Effect” value was 3.175%.
For `COCC1CN(C(=O)c2cccs2)Cc2nccn2C1` (stereo not drawn), the “Percent Effect” value was -51.2%.
`COCc1ccccc1C(=O)N1CCN(C2=NCC(C)(C)S2)CC1` was tested, and the “Percent Effect” value was -20.33%.
With `Cc1ccc(C(=O)N(C)Cc2cc(Br)cs2)cn1` the “Percent Effect” value was 108.4%.
`O=C(NCC1CC(=O)N(CCc2ccccc2)C1)c1c(F)cccc1F` (stereo not drawn) was tested, and the “Percent Effect” value was -5.982%.
With `CN(C)[C@@H]1CN(C(=O)c2cc3cccc(F)c3[nH]2)C[C@H]1O` the “Percent Effect” value was 116.9%.
`COc1cc(NC(=O)NCCO)ccc1N1CCOC1=O` was tested, and the “Percent Effect” value was -1.059%.
`CN(C)C(=O)[C@@H]1C[C@H]2OCC[C@H]2N(CCOc2ccc(Cl)cc2)C1.O=C(O)C(F)(F)F` was tested, and the “Percent Effect” value was 2.849%.
`Cn1cc(C2CCCN2C(=O)Cc2coc(-c3ccccc3)n2)cn1` (stereo not drawn) was tested, and the “Percent Effect” value was -3.572%.
For `Cc1cc(NC(=O)NCCc2cccs2)n(C)n1`, the “Percent Effect” value was -8.078%.
For `CO[C@@H]1CCN(C(=O)Cc2cccc(F)c2)[C@H]1Cc1cccnc1.O=C(O)C(F)(F)F`, the “Percent Effect” value was 114.6%.
With `Cl.O=C1CC(NCc2cnc(N3CCCC3)nc2)CN1c1ccccc1` (stereo not drawn) the “Percent Effect” value was 36.64%.
`CCCN1CCc2nc(SCc3ccccc3)[nH]c(=O)c2C1` was tested, and the “Percent Effect” value was 19.11%.
`CNC(=O)C(NC(=O)c1nccn2ccnc12)c1ccc(F)c(F)c1` (stereo not drawn) was tested, and the “Percent Effect” value was 7.625%.
`CNc1nc(C2CCCN2)nc2c1CCN(S(=O)(=O)C1CCCCC1)C2.Cl` (stereo not drawn) was tested, and the “Percent Effect” value was 89.64%.
For `O=C(CO)N1CCCC(c2cc(C(F)(F)F)[nH]n2)C1` (stereo not drawn), the “Percent Effect” value was 144.8%.
With `Cc1occc1C(=O)NCC(=O)NCCCOc1ccc(F)cc1` the “Percent Effect” value was -8.265%.
For `NC(=O)CCn1cc(CNCCCc2ccncc2)c2ccccc21`, the “Percent Effect” value was -11.7%.
For `CN(Cc1nc(Cc2cccc(C(F)(F)F)c2)no1)CC1CCCCO1` (stereo not drawn), the “Percent Effect” value was 99.9%.
For `CC(C)COc1ccccc1C(N)CC(C)C` (stereo not drawn), the “Percent Effect” value was 3.721%.
`O=C(NCCN1CCCCCC1)c1coc(COc2ccc(F)cc2)n1` was tested, and the “Percent Effect” value was -5.25%.
For `CCc1ncnc(N2CCOCC2C2CC2)c1F` (stereo not drawn), the “Percent Effect” value was 106.4%.
In the case of `CC1C(=O)NCCN1CCOc1ccc(C#N)cc1` (stereo not drawn), the “Percent Effect” value is reported as 92.79%.
In the case of `CCn1nc2c(cc1=O)CN(c1nc3ccccc3s1)CC2`, the “Percent Effect” value is reported as 17.49%.
In the case of `Cc1nn(CN(Cc2ccsc2)C2CC2)c(=O)c2noc(C)c12`, the “Percent Effect” value is reported as 0.1409%.
In the case of `CC(NC(=O)c1cc2n(n1)CCCN(C)C2)c1cn2ncsc2n1` (stereo not drawn), the “Percent Effect” value is reported as 2.374%.
For `Cc1cc(C(=O)N2CCCC3(CCCN3Cc3cccnc3)C2)[nH]n1` (stereo not drawn), the “Percent Effect” value was 0.008691%.
In the case of `Cc1sc(CN)nc1-c1ccc(Cl)cc1Cl`, the “Percent Effect” value is reported as -19.51%.
With `Cc1ccc2c(ccn2CCC(=O)O)c1` the “Percent Effect” value was -5.722%.
`COCCCNC(=O)C1(NC(=O)c2ccc3[nH]ncc3c2)CCCC1` was tested, and the “Percent Effect” value was -2%.
For `CN1CCN(c2ncccn2)CC(C(=O)N(C)C)C1` (stereo not drawn), the “Percent Effect” value was 92.05%.
With `COCCOc1ccnc(-c2noc([C@@H]3CCCN3CC(C)(C)C)n2)c1` the “Percent Effect” value was 20.74%.
`O=C(O)C(F)(F)F.O=C(O)C(F)(F)F.O=C(O)C(F)(F)F.c1coc(CN2CCC3(CC2)COCCN(CCN2CCCC2)C3)c1` was tested, and the “Percent Effect” value was 10.77%.
In the case of `COCC1c2c(cnn2CC2CC2)CCN1Cc1ccc(C)o1.O=C(O)C(F)(F)F.O=C(O)C(F)(F)F` (stereo not drawn), the “Percent Effect” value is reported as 107.5%.
With `CC(C)CN1CC[C@@H]2[C@@H]1CCN2S(=O)(=O)c1cccs1.O=C(O)C(F)(F)F` the “Percent Effect” value was -11.08%.
With `CCC(=O)NC1CCCN(C(=O)Nc2cccc(COC(C)C)c2)C1` (stereo not drawn) the “Percent Effect” value was -15.38%.
In the case of `c1nc2c(c(NC3CCc4ncnn4C3)n1)CCC2` (stereo not drawn), the “Percent Effect” value is reported as -6.936%.
`O=C(C(c1ccc(F)cc1)N1CCCCC1)N1CCn2cncc2C1` (stereo not drawn) was tested, and the “Percent Effect” value was 7.503%.
`O=C1NCCCC12CCN(c1nc3c(c(C(F)(F)F)n1)CCCC3)C2` (stereo not drawn) was tested, and the “Percent Effect” value was -1.844%.
`Cc1cnc(CNCc2cnc(-c3ccccc3C)s2)cn1` was tested, and the “Percent Effect” value was 2.85%.
